# PubChem BioAssay (NCATS)
# Values joined by “and” are separate entries in the source; they are usually repeats but may differ in a detail not shown here. Equal entries are not always repeated. Records with an inconclusive call do not appear. Entries that show only a call come without a potency. Active and inactive are the calls of the source. Unless noted, the call rests on the fitted dose curve; in most records, active means well fitted curve in the direction sought with a large enough effect; inconclusive means small, poorly fitted or top-dose-only effect, or another doubt; inactive means no such curve, though single readings can be large; an effect the other way counts as inactive or inconclusive.
# How the values were obtained:
# [1] = tested on: Zika virus NS2B-NS3 protease (unlinked complex); experiment: Primary screen GU Rhodamine qHTS for Zika virus inhibitors: Unlinked NS2B-NS3 protease assay (AID 1347159); further: nearly all actives have a fitted effect of over 60% in size
# In short: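 Compounds, tested up to 114 microM, were incubated for 15 minutes with 25 nM unlinked NS2B-NS3 protease at pH 8.0. Cleavage of 1.5 microM Rhodamine110 substrate was then followed by fluorescence for 15 minutes.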
# [2] = tested on: Zika virus NS2B-NS3 protease (linked construct); experiment: Primary screen NINDS Rhodamine qHTS for Zika virus inhibitors (AID 1347160); further: nearly all actives have a fitted effect of over 55% in size
# In short: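 Percent inhibition, normalized to uninhibited and enzyme-free controls, is fitted to a 4-parameter Hill equation. Fluorescence change comes from a 15-min cleavage of 1.5 microM bis-peptide Rhodamine110 substrate by 25 nM linked NS2B-NS3 at room temperature.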
# [3] = target: Calcium and integrin-binding protein 1 (Homo sapiens) (UniProt Q99828); experiment: Primary qHTS for Identification of Calcium Integrin Binding Protein 1 (CIB1) Competitor (AID 1508620);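 further: GST tagged CIB1 binding a fluorescein labelled alphaIIb integrin peptide tracer; top concentration of the series differs between compounds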
# In short: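 CIB1-GST (1 uM final) and compound incubated 15 min at room temperature before adding FITC-alphaIIb peptide tracer (100 nM final). Competition for binding read by fluorescence polarization (ex 480, em 540) after another 15 min at room temperature.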
# [4] = Primary qHTS for inhibitors of nuclear receptor binding SET domain protein 2 (NSD2) in an isogenic RCH-ACV NSD2 p.E1099K mutant (9B) (AID 1645876); further: potency means the concentration at half of the fitted maximal effect; nearly all actives have a fitted effect of over 70% in size
# [5] = Primary qHTS for inhibitors of nuclear receptor binding SET domain protein 2 (NSD2) in an RCH-ACV wild type WT cells (2C) (AID 1645877); further: potency means the concentration at half of the fitted maximal effect; nearly all actives have a fitted effect of over 70% in size
# [6] = target: Glutathione peroxidase 1 (Homo sapiens) (UniProt P07203); experiment: Primary qHTS Assay for Inhibitors of Recombinant Selenoprotein Glutathione Peroxidase 1 (GPX1) (AID 1845191); further: nearly all actives have a fitted effect of over 65% in size
# In short: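 10 nM GPX1 + cpd, 30 min RT; start w/ 1 mM GSH, 0.5 mM cumene hydroperoxide, 0.5 mM NADPH, 100 nM GR, 0.01% BSA; buffer 50 mM Tris-HCl pH 7.5, 2 mM EDTA, 150 mM NaCl; Fl 340/450, 0 & 15 min.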
# [7] = target: Phospholipid hydroperoxide glutathione peroxidase GPX4 (Homo sapiens) (UniProt P36969); experiment: Primary qHTS Assay for Inhibitors of Recombinant Selenoprotein Glutathione Peroxidase 4 (GPX4) (AID 1845192); details: outcome: dose series up to 50 µM unless noted; further: nearly all actives have a fitted effect of over 65% in size; further: potency means the concentration at half of the fitted maximal effect
# In short: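 NADPH consumption, followed by fluorescence at 340/450 nm between 0 and 15 min, reports GPX4 activity via coupled glutathione reductase (100 nM). Enzyme 200 nM was pre-exposed to compound 30 min; 0.5 mM cumene hydroperoxide and 1 mM GSH served as substrates.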
# [8] = target: Luciferin 4-monooxygenase (Photinus pyralis) (UniProt P08659); experiment: Primary firefly luciferase (FLuc) qHTS assay for identification of artifact compounds. (AID 1845220); further: nearly all actives have a fitted effect of over 60% in size
# In short: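 Cell-free, 1536-well qHTS. Buffer pH 7.6 with 0.01% Tween-20 and 0.05% BSA; 10 uM D-luciferin, 10 uM ATP; 10 nM P. pyralis luciferase; luminescence after 5 min.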
# [9] = tested on: Nanoluciferase (engineered Oplophorus gracilirostris luciferase); experiment: Primary Nanoluciferase (NLuc) qHTS assay for identification of artifact compounds. (AID 1845222)
# In short: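 Compounds are pinned into diluted (1:55) conditioned medium of NLuc-expressing S16 cells and held 15 min at room temperature protected from light. Nano-Glo substrate follows, and luminescence is read 5 min later.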
# HeLa = experiment: Primary qHTS to identify gynecologic anti-cancer compounds using libraries of approved drugs and bioactive compounds (AID 1345084); details: Gynecologic cancer cell panel viability, ATPlite luminescence, 48 h; series mostly up to 57.5 µM; further: nearly all actives have a fitted effect of over 55% in size; further: potency means the concentration at half of the fitted maximal effect
# In short: (§1)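 ATP-based viability (ATPlite), 1,000 cells/well, 16 h pre-incubation, 48 h compound at 37 C, 5% CO2, 15 min RT before read.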
# Hek293T = experiment: as above; details: Gynecologic cancer cell panel viability, ATPlite luminescence, 48 h, control line for the selectivity index; series mostly up to 57.5 µM
# In short: as §1
# HaCat = experiment: Cytotoxic Profiling of Annotated Libraries Using Quantitative High-Throughput Screening (AID 1296008); details: Five cell lines viability, CellTiter-Glo ATP luminescence, 48-72 h; max response: stronger effect = lower value; further: potency means the concentration at half of the fitted maximal effect; nearly all actives have a fitted effect of over 60% in size
# In short: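 Cytotoxicity was measured as CellTiter-Glo ATP luminescence, read after 10 min at room temperature. Compound treatment of the cells lasted 48 or 72 hr at 37 degrees Celsius in a qHTS format.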
# C33A = experiment: Primary qHTS to identify gynecologic anti-cancer compounds using libraries of approved drugs and bioactive compounds (AID 1345084); details: Gynecologic cancer cell panel viability, ATPlite luminescence, 48 h; series mostly up to 57.5 µM; further: nearly all actives have a fitted effect of over 55% in size; further: potency means the concentration at half of the fitted maximal effect
# In short: as §1
# CASKI = experiment: as above; details: Gynecologic cancer cell panel viability, ATPlite luminescence, 48 h; series mostly up to 57.5 µM
# In short: as §1
# OV90 = experiment: as above; details: Gynecologic cancer cell panel viability, ATPlite luminescence, 48 h; series mostly up to 57.5 µM
# In short: as §1
# Tov-21-G = experiment: as above; details: Gynecologic cancer cell panel viability, ATPlite luminescence, 48 h; series mostly up to 57.5 µM
# In short: as §1
# Tov112D = experiment: as above; details: Gynecologic cancer cell panel viability, ATPlite luminescence, 48 h; series mostly up to 57.5 µM
# In short: as §1
# Es-2 = experiment: as above; details: Gynecologic cancer cell panel viability, ATPlite luminescence, 48 h; series mostly up to 57.5 µM
# In short: as §1
# JEG-3 = experiment: as above; details: Gynecologic cancer cell panel viability, ATPlite luminescence, 48 h; series mostly up to 57.5 µM
# In short: as §1
# [10] = qHTS drug screen for cell cycle checkpoint inhibitors in PARPi-resistant BRCA-mutant ovarian cancer cell lines. (AID 1963452; calls by dose curve; further: potency means the concentration at half of the fitted maximal effect); details: PEO1/OlaR viability, CellTiter-Glo luminescence, 96 h; for Z-AUC: stronger effect = lower value
# In short: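 PEO1, PEO4 and PEO1/OlaR ovarian cancer cells, 600 per well, exposed 96 h at 37C to a dilution series. Viability read by CellTiter-Glo luminescence, normalized to DMSO and empty wells; activity summarized as Z-AUC.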
# [11] = measured here: PEO1 parental Z-AUC
# Glutathione peroxidase 1 (Homo sapiens), sequence (P07203 whole entry, looked up): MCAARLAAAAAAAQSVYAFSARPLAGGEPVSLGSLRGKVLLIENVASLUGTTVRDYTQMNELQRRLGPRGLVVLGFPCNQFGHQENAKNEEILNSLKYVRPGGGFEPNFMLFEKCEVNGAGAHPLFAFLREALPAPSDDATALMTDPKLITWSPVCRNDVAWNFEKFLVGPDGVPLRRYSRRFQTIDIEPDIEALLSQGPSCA
# Calcium and integrin-binding protein 1 (Homo sapiens), sequence (Q99828 whole entry, looked up): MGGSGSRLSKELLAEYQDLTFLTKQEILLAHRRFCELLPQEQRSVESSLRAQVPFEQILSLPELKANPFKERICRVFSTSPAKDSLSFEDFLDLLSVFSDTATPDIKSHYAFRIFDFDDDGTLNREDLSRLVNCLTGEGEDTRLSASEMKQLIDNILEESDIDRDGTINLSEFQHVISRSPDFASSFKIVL
# Phospholipid hydroperoxide glutathione peroxidase GPX4 (Homo sapiens), sequence (P36969 whole entry, looked up): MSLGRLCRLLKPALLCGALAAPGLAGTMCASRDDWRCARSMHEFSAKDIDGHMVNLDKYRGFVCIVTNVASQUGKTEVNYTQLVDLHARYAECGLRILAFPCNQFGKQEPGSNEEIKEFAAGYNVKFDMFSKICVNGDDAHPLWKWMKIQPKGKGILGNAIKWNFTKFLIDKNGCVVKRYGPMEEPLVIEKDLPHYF
smiles,measurement,setting,value
COc1ccccc1-c1cc(Nc2cccc(CS(N)(=O)=O)c2)ncn1,Potency,[1],inactive
same,Potency,[2],inactive
same,outcome,[3],inactive
same,Potency,[4],4.09 µM (active)
same,Potency,[5],2.9 µM (active)
same,Potency,[6],inactive
same,Potency,[7],inactive
same,Potency,[8],inactive
same,Potency,[9],inactive
same,Potency,HeLa,22.4 µM (active)
same,Potency,Hek293T,20 µM (active)
OCC(Cc1ccccc1)Nc1nc(Oc2ccc3c(c2)CCC3)nc2c1ncn2Cc1ccc(-c2ccccc2)cc1 (configuration not stated),Potency,[2],inactive
same,outcome,[3],inactive
same,Potency,[4],16.3 µM (active)
same,Potency,[7],inactive
same,Potency,[8],inactive
same,Potency,[9],inactive
same,Potency,HaCat,18.4 µM (active)
same,Potency,C33A,inactive
same,Potency,CASKI,inactive
same,Potency,HeLa,inactive
same,Potency,Hek293T,inactive
same,Potency,OV90,inactive
same,Potency,Tov-21-G,inactive
same,Potency,Tov112D,inactive
CCOC(=O)c1cnn(-c2ccc(NC(=O)C(Cl)=C(Cl)Cl)cc2)c1C(F)(F)F,Potency,[2],inactive
same,outcome,[3],inactive
same,Potency,[4],11.5 µM (active)
same,Potency,[5],6.49 µM (active)
same,Potency,[6],inactive
same,Potency,[7],inactive
same,Potency,[8],inactive
same,Potency,[9],inactive
same,Potency,Es-2,inactive
same,Potency,HeLa,inactive
same,Potency,Hek293T,inactive
COc1ccc(Cl)cc1[C@@]1(F)C(=O)Nc2cc(C(F)(F)F)ccc21,Potency,[2],inactive
same,outcome,[3],inactive
same,Potency,[4],7.28 µM (active)
same,Potency,[5],5.78 µM (active)
same,Potency,[7],inactive
same,Potency,[9],inactive
same,Potency,C33A,inactive
same,Potency,CASKI,inactive
same,Potency,Es-2,inactive
same,Potency,JEG-3,inactive
same,Potency,OV90,inactive
same,Potency,Tov-21-G,inactive
C[C@@H]1COCCN1c1cc(C2(S(C)(=N)=O)CC2)nc(-c2ccnc3[nH]ccc23)n1 (some centres not stated),outcome,[3],inactive
same,Potency,[4],662 nM (active) and 3.66 µM (active)
same,Potency,[5],662 nM (active) and 2.31 µM (active)
same,Potency,[7],20.2 µM (active)
same,Potency,[10],2.75 µM (active)
same,Z-AUC,[10]; [11],-1.94
same,Z-AUC,[10]; measured here: PEO4 Z-AUC,-1.89
same,Potency,HaCat,16.6 µM (active)
CN(C)C(=O)c1cc2cnc(Nc3ccc(N4CCNCC4)cn3)nc2n1C1CCCC1,Potency,[1],inactive
same,Potency,[2],inactive
same,outcome,[3],inactive
same,Potency,[4],4.09 µM (active)
same,Potency,[5],5.15 µM (active)
same,Potency,[6],inactive
same,Potency,[7],inactive
same,Potency,[8],inactive
same,Potency,[9],inactive
same,Z-AUC,[10],0.0269 (inactive)
same,Z-AUC,[10]; [11],0.759
same,Z-AUC,[10]; measured here: PEO4 Z-AUC,0.126
same,Potency,C33A,inactive
same,Potency,CASKI,inactive
same,Potency,Es-2,inactive
same,Potency,HeLa,inactive
same,Potency,Hek293T,inactive
same,Potency,JEG-3,inactive
same,Potency,OV90,inactive
same,Potency,Tov-21-G,inactive
same,Potency,Tov112D,inactive
CCN1CCN(Cc2ccc(-c3cc4c(NC(C)c5ccccc5)ncnc4[nH]3)cc2)CC1 (configuration not stated),Potency,[1],inactive
same,Potency,[2],inactive
same,outcome,[3],inactive
same,Potency,[4],4.59 µM (active)
same,Potency,[5],5.78 µM (active)
same,Potency,[7],14.3 µM (active)
same,Potency,[8],inactive
same,Potency,[9],inactive
same,Potency,HaCat,2.91 µM (active)
same,Potency,C33A,inactive
same,Potency,Es-2,inactive
same,Potency,HeLa,inactive
same,Potency,Hek293T,inactive
same,Potency,JEG-3,inactive
same,Potency,Tov-21-G,4.47 µM (active)
